Most compounds without a hit are left out; they make up all but 5.2% or so of the library.
VDR inh: blocks the human vitamin D receptor | P11473 | VDR-SRC2-3 peptide fluorescence polarization, 2 h | Potency, µM, usual class: inhibitors | 0.93% of 400,000 active | AID 504847
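Signal is fluorescence polarization, reporting how far test compounds block the interaction of VDR with the SRC2-3 coregulator peptide after a 2 h room-temperature incubation.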
Sfp inh: Sfp phosphopantetheinyl transferase inhibition; Q9F4F7; Biochemical Sfp PPTase activity, qHTS; Potency, µM, hits mostly inhibitors; 3.5% of 310,000 active;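 further: the enzyme is Sfp with the accession as filed and its product quenches rhodamine fluorescence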
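With Hepes-Na pH 7.6 buffer containing 10 mM MgCl2, Sfp (15 nM) modified BHQ-2-YbbR (12.5 uM) using rhodamine-CoA (5 uM). Two reads 30 minutes apart at 525/598 nm yielded each well's rate.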
PLK1 PBD block: inhibitors of human PLK1 polo-box domain binding. Plk1 PBD binding of FITC phosphopeptide, fluorescence polarization. Potency, µM, actives largely listed as inhibitors. AID 720504. 2.8% of 360,000 active. P53350; further: series mostly up to about 57 µM; nearly all actives have a fitted effect of over 65% in size
Target sequence (P53350 whole entry, looked up, the tested form may be a part): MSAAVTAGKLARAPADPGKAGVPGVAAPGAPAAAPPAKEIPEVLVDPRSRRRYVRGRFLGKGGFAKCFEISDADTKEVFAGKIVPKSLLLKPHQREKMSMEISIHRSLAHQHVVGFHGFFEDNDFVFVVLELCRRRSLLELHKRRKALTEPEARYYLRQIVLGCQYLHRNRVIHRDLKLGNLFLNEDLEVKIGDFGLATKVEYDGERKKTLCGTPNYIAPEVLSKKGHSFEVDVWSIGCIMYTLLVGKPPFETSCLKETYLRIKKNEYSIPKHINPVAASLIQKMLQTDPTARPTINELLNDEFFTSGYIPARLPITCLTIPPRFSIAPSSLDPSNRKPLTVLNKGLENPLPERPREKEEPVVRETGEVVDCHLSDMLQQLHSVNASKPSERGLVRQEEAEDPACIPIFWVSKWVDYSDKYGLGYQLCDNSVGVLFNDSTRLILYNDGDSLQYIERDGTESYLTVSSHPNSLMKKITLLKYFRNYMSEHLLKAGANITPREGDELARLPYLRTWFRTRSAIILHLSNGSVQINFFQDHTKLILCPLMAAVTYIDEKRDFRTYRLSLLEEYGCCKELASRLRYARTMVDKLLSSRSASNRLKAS
mIDH1 inhibitor: inhibitors of human mutant IDH1 R132H. IDH1-R132H enzyme, NADPH consumption, diaphorase/resazurin fluorescence. Potency, µM (doses to about 76.6 µM), actives largely listed as inhibitors. 0.093% of 390,000 active. AID 602179; further: nearly all actives have a fitted effect of over 65% in size
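IDH1-R132H (0.5 ug/mL) preincubated 30 min with compound, then NADPH (0.016 mM) and alpha-KG (2 mM) added; 80 min at RT, pH 7.5. Remaining NADPH coupled via diaphorase/resazurin to fluorescence (540/590 nm); concentration-response curves normalized to no-enzyme control.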
rTrxR1 inhibitor: inhibitors of rat thioredoxin reductase 1. Potency, µM (highest dose often 114 µM), hits mostly inhibitors. 1% of 390,000 active. recombinant rTrxR1, NADPH fluorescence consumption, selenite substrate; further: nearly all actives have a fitted effect of over 65% in size
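Rat TrxR1 (90 nM in the dispensed reagent) was pre-reduced with 400 uM NADPH for 5 min at room temperature, then incubated with compound for 15 min. After 400 uM selenite was added, NADPH fluorescence (Ex 340/Em 450 nm) was followed for 8 min.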
TrxR1 substrate: rat thioredoxin reductase 1 substrate activity. O89049. purified TrxR1 substrate turnover, NADPH consumption readout. Potency, µM (highest dose often 114 µM). 0.01% of 390,000 active. AID 588456; further: nearly all actives have a fitted effect of over 50% in size
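Rat TrxR1, dispensed at 90 nM, was prereduced with 400 uM NADPH (final) for 5 min at ~22 deg C, then incubated with compound 15 min before 400 uM selenite. A first-read NADPH fluorescence drop versus no-compound background flagged substrates.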
A number is an active result; – = inactive; ? = inconclusive; · = no result shown; ! = repeats disagree; [ ] = remark or other dose. The call rests on the fitted dose curve; in most records, active means well fitted curve in the direction sought with a large enough effect; inconclusive means small, poorly fitted or top-dose-only effect, or another doubt; inactive means no such curve, though single readings can be large; an effect the other way counts as inactive or inconclusive.

SMILES	VDR inh	Sfp inh	PLK1 PBD block	mIDH1 inhibitor	rTrxR1 inhibitor	TrxR1 substrate
O=S(=O)(NCC1CCCO1)c1ccc(Br)s1 (stereo not drawn)	–	–	–	–	–	–
O=C(OC1Cc2c(O)cc(O)cc2OC1c1cc(O)c(O)c(O)c1-c1c(C2Oc3cc(O)cc(O)c3CC2O)cc(O)c(O)c1O)c1cc(O)c(O)c(O)c1 (stereo not drawn)	–	40µM	·	·	·	·
CCN(CC)CCN(Cc1cc2cc(C)ccc2[nH]c1=O)C(=S)NCc1ccco1	–	56µM	–	–	–	–
CCCCCOC(=O)c1ccc(NC(=O)c2ccco2)cc1	–	–	–	–	–	–
CCc1cccc(CC)c1NC(=S)NCCc1c(C)[nH]c2ccccc12	–	–	–	–	–	–
COc1ccc2nc(N3CCCC3)c(C#N)cc2c1	–	–	17µM	–	–	–
O=c1c(-c2ccccc2)nc2cncnc2n1Cc1ccccc1	–	–	·	·	·	·
Nc1ccccc1N=c1ssnc1Cl	?	1.6µM	4.7µM	–	–	–
O=C(Oc1ccccc1C(=O)Nc1ccccc1)c1ccc(Br)c([N+](=O)[O-])c1	50µM	–	?	–	–	–
CCN(CC)/[N+]([O-])=N/OCOC(=O)C(C)c1ccc(CC(C)C)cc1 (stereo not drawn)	·	·	·	·	–	–
CSc1ccccc1NC(=O)CN1c2ccccc2CC1C (stereo not drawn)	–	–	–	–	?	–
CCCC(NC(=O)CCl)c1ccccc1 (stereo not drawn)	–	–	–	–	?	–
Cc1ccc(S(=O)(=O)N(CC(O)Cn2c3ccccc3c3ccccc32)c2cccc(C(N)=O)c2)cc1 (stereo not drawn)	–	·	·	–	–	–
CN=c1scc(-c2cccs2)n1/N=C/c1ccc(O)c(O)c1O	?	11.2µM	6.7µM	–	–	–
c1ccc(C2=Nn3c(nnc3-c3ccco3)SC2)cc1	–	50.1µM	29.9µM	–	–	–
COc1cc(OC)c(NC(=O)Cn2cnc3nc4c(cc3c2=O)CCCC4)cc1Cl	–	·	·	–	–	–
O=C(Nc1cccc(-n2cnnn2)c1)c1ccc(Cl)cc1Cl	–	–	30µM	–	–	–
O=C(CSc1cccc[n+]1[O-])c1cc(Cl)ccc1Cl	–	–	–	–	–	–
COc1ccccc1NC(=S)Nc1cccc2cnccc12	?	45µM	30µM	–	?	–
Cc1ccccc1NC(=O)CCC(=O)N/N=C/c1cc([N+](=O)[O-])ccc1O	–	–	–	–	–	–
Cc1cccn2c(=O)c(/C=C(\C#N)c3nc4ccccc4s3)c(Oc3ccc(Br)cc3)nc12	79µM	·	·	–	–	–
COc1ccc(CNc2ncnc3ccc(-c4cccc(NS(C)(=O)=O)c4)cc23)c(OC)c1	–	–	·	·	·	·
O=C(Nc1ccc(Cl)cc1)c1ccc2ncsc2c1	–	?	–	–	–	–
Cc1ccc(N(CC(=O)NCc2ccccc2)C(=O)CCC(=O)Nc2ccccn2)cc1C	–	–	–	–	–	–
CCCC1(C)C(C#N)(C#N)C1(C#N)C#N	10µM	·	·	·	?	–
SMILES	VDR inh	Sfp inh	PLK1 PBD block	mIDH1 inhibitor	rTrxR1 inhibitor	TrxR1 substrate
COC1=C[C@@H](C)C2CC3OC(=O)C[C@H]4C(C)=C(OC)C(=O)C([C@@]2(C)C1=O)[C@@]34C (stereo partly drawn)	–	–	·	·	·	·
CC(=O)N1CCN(C(c2ccccc2)c2ccccc2)CC1	–	·	–	·	–	–
COc1ccc(NC(=S)NC(=O)c2cccnc2)cc1	–	–	–	–	?	–
Cc1ccc(NC(=S)N(CCCN2CCOCC2)Cc2cccs2)c(C)c1	–	25.1µM	18.9µM	–	–	–
Cc1cccn2c(=O)c3cc(C(=O)NCc4ccco4)c(=N)n(CCc4ccccc4)c3nc12	–	89µM	–	–	–	–
Cc1cccc(NCC(=O)N/N=C\c2c[nH]c3ccccc23)c1	–	–	–	–	–	–
COc1ccc(CCn2c(N)c(C(=O)NCc3ccco3)c3nc4ccccc4nc32)cc1OC	–	44.7µM	–	–	–	–
O=C(CSc1nnnn1-c1ccc(F)cc1)NC1CCCCC1	?	–	27µM	–	–	–
C(=C\c1cnc2ccccc2n1)/c1ccc2c(c1)OCO2	·	·	·	·	–	–
